From PubChem BioAssay
SARS PLpro yeast: SARS-CoV PLP inhibition in yeast | actives 0.19% (n = 330,000) | AID 485353 | S. cerevisiae expressing SARS-CoV PLpro, growth rescue | Potency, µM (highest dose often 32.9 µM), inactives show top-dose activity, positive = growth rescue, most hits filed as activators; calls by dose curve; further: 0% is about no effect; nearly all actives have a fitted effect of over 55% in size
Pf growth 96h: inhibits malaria parasite growth, 96 h; Potency, µM (series often up to 28.7 µM), for inactives: at the highest dose activity change, negative = inhibition, most hits filed as inhibitors; P. falciparum luciferase reporter growth, 96 h; AID 504834; actives 6.9% (n = 320,000); further: on the % scale 0 is the no-effect control and ±100 the full control effect
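Readout is luminescence from an integrated firefly luciferase in P. falciparum. Red cells, 2% hematocrit and 0.05% parasitemia final, were cultured with compound through two parasite generations (96 hours) at 37 C, 5% CO2.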
AMA1 RON2 block: disrupts binding of P. falciparum AMA1 to RON2; actives 0.2% (n = 360,000); AID 720542; AlphaScreen AMA1-biotinylated RON2 peptide binding; Potency, µM (top dose mostly 58.2 µM), inactives show at the highest dose activity change, negative = inhibition, usual class: inhibitors;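 further: 0% = vehicle wells and -100% = peptide control; nearly all actives have a fitted effect of over 45% in size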
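AMA1 (3D7) with his tag at 25 nM final met compounds first, then biotinylated RON2 peptide at 25 nM; detection used donor plus acceptor beads, 10 µg/mL apiece, read by AlphaScreen after 30 min at room temperature.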
Pf growth 48h: inhibits P. falciparum growth in the first generation, 48 h. P. falciparum luciferase growth in erythrocytes, 48 h. Potency, µM (top dose mostly 28.7 µM), without a hit: at the top dose activity change, negative = inhibition, most hits filed as inhibitors. actives 5.9% (n = 310,000). AID 504832; further: on the % scale 0 is the no-effect control and ±100 the full control effect
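Growth was read as firefly luciferase luminescence after a 48 h, 37 C, 5% CO2 exposure of compounds to reporter-bearing P. falciparum cultures (0.1% parasitemia, 2% hematocrit final) in Albumax-supplemented RPMI 1640.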
HCV inh: inhibitors of hepatitis C virus infection; Potency, µM (doses to about 41.8 µM), for inactives: at the top dose activity change, negative = inhibition, usual class: inhibitors; Huh7.5.1 HCVcc-Cre infection, luciferase reporter, 44 h; actives 3.4% (n = 340,000); AID 651820; further: on the % scale 0 is the no-effect control and ±100 the full control effect
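Infectious HCV cell culture screen: compound-treated cells (1,000/well, pre-plated 4 h) are infected with HCVcc-Cre at roughly 0.5 moi and grown 44 h. Infection is quantified by luciferase signal after 15 min substrate incubation at room temperature.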
NS1 function inh: inhibitors of influenza NS1 protein function; actives 0.4% (n = 270,000); AID 2326; Potency, µM (top dose mostly 46.1 µM), inactives show top-dose activity, positive = more growth; calls by dose curve; further: actives are rising curves; nearly all actives have a fitted effect of over 50% in size
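A cell-based growth assay was used: compounds that relieve NS1-induced slow growth of budding yeast raise OD600. Assay medium was yeast nitrogen base with ammonium sulphate and -URA supplement, pH 6.0, with 2% galactose.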
* = called active by the depositor; ? = inconclusive; . = no result shown; [ ] = dose if it differs, or a comment. Hits are enriched below; roughly 12% of the tested compounds scored in any of these assays. Unless noted, the call rests on the fitted dose curve; in most records, active means well fitted curve in the direction sought with a large enough effect; inconclusive means small, poorly fitted or top-dose-only effect, or another doubt; inactive means no such curve, though single readings can be large; an effect the other way counts as inactive or inconclusive. Potency means the concentration at half of the fitted maximal effect.

SMILES	SARS PLpro yeast	Pf growth 96h	AMA1 RON2 block	Pf growth 48h	HCV inh	NS1 function inh
Cc1ccccc1N1CC(C(=O)Nc2nnc(SCc3ccccn3)s2)CC1=O (configuration not stated)	2.5%	7.38µM*	43.5%	13.1µM*	12.5%	3.4%
CCCCN(Cc1ccccc1)C(=O)C1CCC(=O)N(CCc2ccccn2)C1 (configuration not stated)	3.5%	?	0.0%	-5.3%	16.5%	-1.9%
O=C(Nc1cccc2cccnc12)c1ccc2sc([C@@H]3O[C@H](CO)[C@H](O)[C@H](O)[C@H]3O)nc2c1	.	.	48.4%	.	.	.
Cc1[nH]n(-c2ccccc2)c(=O)c1/C=N/Nc1nncc(-c2ccccc2)n1	7.9%	0.586µM*	-93.1%	0.415µM*	0.562µM*	-7.9%
Cc1cc(NC(=O)Nc2cccc([N+](=O)[O-])c2)no1	-0.7%	38.7%	-2.3%	10.5%[5.75 µM]	-15.5%	.
COc1ccc(-n2cnnc2SCC(=O)NC2CCCc3ccccc32)cc1 (configuration not stated)	-10.9%	-22.1%	-21.8%	18.9%	-19.9%	-14.8%
O=S(=O)(c1ccc(NC(=S)N/N=C/c2ccc(O)c(O)c2)cc1)N1CCOCC1	0.3%	13.1µM*	32.8%	14.7µM*	1.4%	3.2%
CCc1cc(C(=O)NC2CCCc3c2cnn3-c2ccc(F)cc2F)no1 (configuration not stated)	.	.	-2.6%	.	.	.
CC(=O)c1ccc(NC(=O)CNC2CCCCC2)cc1	-0.4%	3.7%	-10.5%	0.4%[0.00184 µM]	-24.5%	3.7%
CCC(C)n1c(SCC(=O)Nc2cc(C(C)(C)C)nn2-c2ccccc2)nc2ccccc2c1=O (configuration not stated)	5.8%	5.86µM*	-15.4%	10.4µM*	?	?
C=CCn1c(C)c(C(C)=O)c(N2CCN(C(c3ccccc3)c3ccccc3)CC2)nc1=S	4.5%	?	-11.9%	?	?	.
N=C(N)c1ccc2cc(OC(=O)c3ccc(N=C(N)N)cc3)ccc2c1	.	1.07µM*	.	12µM*	.	.
CC(C)CC1Nc2ncnc(N3CCN(c4ccccc4)CC3)c2N(Cc2ccccc2)C1=O (configuration not stated)	5.0%	11.7µM*	1.3%	10.4µM*	?	.
CCN=C1NN=C(c2cc(C)n(Cc3ccco3)c2C)CS1	2.8%	-27.1%	48.2%	-45.4%	-23.2%	-7.5%
Cc1c(CN(C)C)c2c(n1Cc1ccccc1)C(=O)c1ccc(Br)cc1-2	-9.6%	2.33µM*	?	.	?	-15.2%
C=C1C[C@H](O[C@@H]2O[C@H](CO)[C@@H](O)[C@H](O)[C@H]2O)[C@@H]2[C@H](OC(=O)[C@H]2C)[C@H]2[C@H](C)[C@H](O)C[C@@H]12	-37.7%	.	-1.5%	.	0.4%	.
CN1CCN(S(=O)(=O)c2ccc(SCCOc3ccccc3)nc2)CC1	1.4%	?	-9.7%	-9.6%	-18.5%	-7.1%
Cc1ccc(C)c(CC(=O)N2CCCC(c3cc(C(=O)NCc4ccccc4)no3)C2)c1 (configuration not stated)	.	.	-11.5%	.	.	.
CCC(C)(C)NC(=O)C(c1ccc(C)cc1)N(Cc1cccs1)C(=O)c1ccc2c(c1)OCCO2 (configuration not stated)	-6.8%	11.7µM*	-18.5%	?	-18.5%	-43.5%
O=C1c2cccc3c(Nc4ccccc4Cl)c([N+](=O)[O-])cc(c23)C(=O)N1CCO	-5.0%	1.04µM*	?	?	-22.8%	-19.4%
CC12CCC(C(=O)OC3CCCCC3)(OC1=O)C2(C)C (configuration not stated)	1.1%	11.7µM*	-2.6%	30.5%	23.9%	18.4%
Cc1nn(-c2ccccc2)c(N2CCCC2)c1/C=N/NC(=O)c1cc(-c2ccccn2)nc2ccccc12	-3.1%	?	-1.2%	?	3.98µM*	21.4%
COc1ccc(CN(C(=O)c2ccc3c(c2)OCCO3)C(C(=O)NC2CCCCC2)c2ccc3ncccc3c2)cc1 (configuration not stated)	1.3%	9.28µM*	-3.3%	?	-24.1%	19.6%
O=C(NCc1ccc(F)cc1F)Nc1cnccc1C(F)(F)F	-1.0%	-9.2%	-2.0%	-1.7%	-5.4%	7.3%
O=C(O)c1ccc(CSCc2ccccc2Cl)o1	-1.2%	27.2%	-1.6%	14.6%	0.1%	1.0%
SMILES	SARS PLpro yeast	Pf growth 96h	AMA1 RON2 block	Pf growth 48h	HCV inh	NS1 function inh
Cc1ccc(SCCNC(=S)Nc2cc(C)ccc2C)cc1	-18.6%	8.28µM*	49.9%	.	-23.5%	-149.1%
CCOC(=O)Cn1c(Br)nc2c1c(=O)[nH]c(=O)n2C	6.3%	.	-14.9%	-10.4%	-2.9%	-2.1%
O=C(CCCCCNC(=O)c1ccccc1)N/N=C/c1ccc(F)cc1	0.3%	?	15.0%	13.1µM*	9.0%	-5.0%
C=CCn1c(SCc2ccc(C#N)cc2)nnc1-c1ccc(C)cc1	1.2%	11.7µM*	5.4%	?	-28.4%	-69.0%
CCOC(=O)[C@@H]1[C@H]2COc3ccc(Br)cc3[C@@H]2N2C(=O)N(c3ccc(Cl)cc3)C(=O)[C@]12C	.	.	-3.6%	.	-1.5%	.
CCOc1ccc(C(C)NC(=O)c2ccc3c(c2)NC(=O)C(C)S3)cc1OCC (configuration not stated)	-2.4%	1.85µM*	9.6%	2.33µM*	-0.9%	.
CC(C)C(=O)NC(=S)/C=C1/N(C)c2ccccc2C1(C)C	3.7%	?	-15.4%	?	?	.
O=C(Nc1cscc1S(=O)(=O)c1ccccc1)c1ccccc1Cl	-10.4%	2.6%	-4.2%	-15.7%	-0.3%	-0.2%
CC1CC(C)(O)CC(C(O)CC2CC(=O)NC(=O)C2)C1=O (configuration not stated)	.	.	4.1%	.	?	.
Cc1ccc(C)c(NC(=S)NCCc2ccc(F)cc2)c1	-7.0%	?	55.4%	13.1µM*	?	-27.4%
NS(=O)(=O)c1ccc(NC(=O)c2ccc(CNS(=O)(=O)c3cc(C(F)(F)F)ccc3Cl)cc2)cc1	2.0%	-7.3%	-5.1%	20.8%	-14.0%	-0.7%
Cc1ccc2c(c1)c1c3n2CCN(C(=O)CCl)C3CCC1 (configuration not stated)	7.1%	?	-5.4%	?	22.4µM*	-24.8%
O=C(O)COc1ccccc1/C=C1\SC(=O)N(Cc2ccc(F)cc2)C1=O	0.0%	34.0%[5.75 µM]	11.7%	-7.4%	7.2%	5.5%
COc1ccc(-c2noc(CN(C)C(=O)CCCN3C(=O)[C@H]4CC=CC[C@H]4C3=O)n2)cc1	.	.	9.6%	.	.	.
COc1cc([N+](=O)[O-])ccc1-c1ccc(/C=N/NC(=O)c2ccccc2O)o1	0.1%	?	.	2.62µM*	.	-0.5%
c1c[nH]c(CN2CCN(Cc3ncc[nH]3)CC2)n1	.	.	0.9%	.	33.5%	-10.4%
O=C(O)CCCC(=O)Nc1cc([N+](=O)[O-])ccc1O	0.5%	13.1µM*	-2.6%	3.1%	8.6%	-3.2%
CCOc1ccc(NC(=O)CSc2ccc(-c3cccnc3)nn2)cc1	-0.4%	5.86µM*	21.2%	-20.4%	-7.1%	-4.3%
CC(C)(C)OC(=O)N1CCN(C(=O)c2[nH]cnc2C(=O)Nc2ccc(Cl)cc2)CC1	3.1%	.	1.6%	.	0.2%	.
